Assay [1] addresses Hepatocyte nuclear factor 3-beta (Homo sapiens) (UniProt Q9Y261). Kind of assay: ATG_FoxA2_CIS: Attagene CIS-FACTORIAL HepG2 Assay for human Forkhead box A2 (FOXA2) (AID 2282942). The conditions noted are these: HepG2 cis-reporter transcription factor activity, 24 h; actives raise or lower the signal. An outline of the steps: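 HepG2 transiently transfected with a multiplexed cis-promoter reporter library read endogenous FOXA2 activity. After 24 h compound exposure, reporter mRNA was quantified by RT-PCR, HpaI digestion and capillary electrophoresis. Bidirectional fit against DMSO.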

Assay [2] has as its target Heat shock factor protein 1 (Homo sapiens) (UniProt Q00613). Kind of assay: ATG_HSE_CIS: Attagene CIS-FACTORIAL HepG2 Assay for human Heat Shock Transcription Factor 1 (HSE) (AID 2282953). Particulars: HepG2 HSE cis-reporter, Attagene RNA transcription; actives raise or lower the signal. The procedure, abridged: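 Read-out: fluorescence of reporter-specific RT-PCR fragments separated by capillary electrophoresis. HepG2 carrying transfected cis-element reporter units; 24 h dosing; activity fitted in both directions relative to DMSO baseline.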

Assay [3] can be described thus: ATG_RORE_CIS: Attagene CIS-FACTORIAL HepG2 Assay for human RAR-related Orphan Receptor Element (RORE) (AID 2282959). The conditions noted are these: HepG2 Attagene cis-factorial RORE reporter, mRNA; actives raise or lower the signal. The procedure, abridged:
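HepG2 cells carrying transiently transfected cis-regulated reporter units; RORE-driven reporter mRNA quantified 24 h post-dosing by RT-PCR, 6-FAM primer extension, HpaI digestion and capillary electrophoresis. Bidirectional fit versus DMSO.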

Assay [4] can be described thus: ATG_Sox_CIS: Attagene CIS-FACTORIAL HepG2 Assay for human SRY-box transcription factor (SOX) (AID 2282960). Particulars: HepG2 Attagene cis-factorial SOX reporter, mRNA; actives raise or lower the signal. The procedure, abridged: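 HepG2 cells transiently transfected with multiple cis-regulated reporter units, then dosed for 24 h. Reporter mRNA quantified by RT-PCR, fluorescent labelling, HpaI digestion and capillary electrophoresis; bidirectional fit versus DMSO.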

The target in assay [5] is Transcription factor Sp1 (Homo sapiens) (UniProt P08047). Kind of assay: ATG_Sp1_CIS: Attagene CIS-FACTORIAL HepG2 Assay for human Specificity Protein 1 (Sp1) (AID 2282961). Particulars: HepG2 Sp1 cis-reporter transcription, actives raise or lower the signal. An outline of the steps:
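HepG2 cells transiently transfected with multiplexed cis-regulated reporter constructs, chemical exposure 24 h. Reporter mRNA quantified by RT-PCR with capillary electrophoresis; bidirectional fit relative to DMSO.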

Assay [6] in a line: ATG_SREBP_CIS: Attagene CIS-FACTORIAL HepG2 Assay for human Sterol Regulatory Element Binding (SREBP) (AID 2282962). Particulars: HepG2 Attagene cis-factorial SREBP reporter, mRNA; actives raise or lower the signal. An outline of the steps: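 Endogenous factor activity is measured in HepG2 through multiplexed reporter units under cis-element control. Following a 24 h incubation, reporter transcripts are reverse-transcribed, PCR-amplified and sized by capillary electrophoresis; activity is fitted in both directions relative to DMSO.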

Assay [7] concerns the target Signal transducer and activator of transcription 3 (Homo sapiens) (UniProt P40763). Kind of assay: ATG_STAT3_CIS: Attagene CIS-FACTORIAL HepG2 Assay for human Signal Transducer and Activator of Transcription 3 (STAT3) (AID 2282963). Particulars: HepG2, Attagene cis-factorial STAT3 reporter transcription; actives raise or lower the signal. The procedure, abridged: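 HepG2, MRTU-transfected, 24 h dosing. RNA → RT → PCR → FAM label → HpaI → CE. Bidirectional fit vs DMSO.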

The nature of assay [8]: ATG_TA_CIS: Attagene CIS-FACTORIAL HepG2 Assay for human TA Basal Promoter (AID 2282964). The conditions noted are these: HepG2 Attagene CIS-factorial TA basal promoter reporter; actives raise or lower the signal. An outline of the steps:
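Transfected HepG2, 24 h compound exposure; RNA → RT-PCR → FAM primer extension → HpaI cut → CE fluorescence. Gain/loss-of-signal fitted against DMSO negative control. Background-control readout.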

The nature of assay [9]: ATG_TCF_b_cat_CIS: Attagene CIS-FACTORIAL HepG2 Assay for human T-Cell-Factor with beta-catenin (TCF/b-cat) (AID 2282965). The conditions noted are these: HepG2 TCF/beta-catenin cis-reporter transcription, actives raise or lower the signal. The procedure, abridged: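 HepG2 cells transiently transfected with multiple cis-promoter-regulated reporter transcription units, so endogenous transcription factor activity is measured. Reporter mRNA read 24 hours after dosing by RT-PCR, fluorescent labelling and capillary electrophoresis; bidirectional fitting against DMSO.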

The nature of assay [10]: ATG_TAL_CIS: Attagene CIS-FACTORIAL HepG2 Assay for human TAL Basal Promoter (AID 2282966).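 Note: background control endpoint measuring basal TAL promoter reporter mRNA not a specific factor.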 Particulars: HepG2 Attagene cis-factorial TAL promoter reporter; actives raise or lower the signal. The procedure, abridged:
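Background-control endpoint: basal TAL promoter reporter transcripts in transiently transfected HepG2, measured 24 h after dosing. Read-out by RT-PCR with fluorescent primer extension and capillary electrophoresis; gain or loss of signal fitted relative to DMSO.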

The nature of assay [11]: ATG_VDRE_CIS: Attagene CIS-FACTORIAL HepG2 Assay for human Vitamin D Receptor Element (VDRE) (AID 2282968). The conditions noted are these: HepG2 VDRE cis-reporter transcription, actives raise or lower the signal. The procedure, abridged:
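Steps: transfect HepG2 with multiple reporter transcription units; dose chemicals 24 h; isolate RNA; RT-PCR; label with 6-FAM primer extension; HpaI digest; capillary electrophoresis. Curves fitted both directions against DMSO.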

Assay [12] concerns the target Transcriptional activator Myb (Homo sapiens) (UniProt P10242). Kind of assay: ATG_Myb_CIS: Attagene CIS-FACTORIAL HepG2 Assay for human Myeloblastosis (Myb) Proto-Oncogene Transcription Factor (AID 2282986). Particulars: HepG2 Attagene CIS-FACTORIAL Myb reporter transcription; actives raise or lower the signal. The procedure, abridged: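 Transiently transfected HepG2 cells carrying a multiplexed cis-promoter reporter set report endogenous Myb activity after 24 h compound exposure. Reporter mRNA is read by RT-PCR with capillary electrophoresis of fluorescent products, fitted bidirectionally against DMSO.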

Assay [13] concerns the target Nuclear respiratory factor 1 (Homo sapiens) (UniProt Q16656). Description: ATG_NRF1_CIS: Attagene CIS-FACTORIAL HepG2 Assay for human Nuclear Respiratory Factor 1 (NRF1) Orphan Gene (AID 2282987). The conditions noted are these: HepG2 NRF1 cis-element reporter, Attagene multiplex; actives raise or lower the signal. The procedure, abridged: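 HepG2 cells transiently transfected with multiple cis-regulated reporter units, exposed 24 h. Reporter mRNAs measured by RT-PCR, fluorescent labelling, HpaI digestion and capillary electrophoresis; bidirectional fitting against DMSO.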

A short description of assay [14]: ATG_NFI_CIS: Attagene CIS-FACTORIAL HepG2 Assay for human Nuclear Factor I (NFI) (AID 2282989). The conditions noted are these: HepG2 cis-regulatory reporter, NFI response element transcription; actives raise or lower the signal. The procedure, abridged:
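Read-out: reporter mRNA via RT-PCR plus capillary electrophoresis with fluorescence detection. Transiently transfected HepG2 (endogenous TF activity on cis promoters), 24 h compound exposure; gain or loss of signal fitted against DMSO.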

For assay [15], the target named is Myc proto-oncogene protein (Homo sapiens) (UniProt P01106). Description: ATG_Myc_CIS: Attagene CIS-FACTORIAL HepG2 Assay for human Myelocytomatosis (Myc) Proto-Oncogene Transcription Factor (AID 2282990). Particulars: HepG2, Attagene cis-reporter transcription factor activity; actives raise or lower the signal. The procedure, abridged:
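HepG2 cells transiently transfected with multiple cis-promoter-driven reporter transcription units, so endogenous TF activity is read. After 24 h compound exposure, reporter mRNA was quantified by RT-PCR, 6-FAM labelling, HpaI digestion and capillary electrophoresis; bidirectional fit versus DMSO.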

Assay [16] can be described thus: ATG_NRF2_ARE_CIS: Attagene CIS-FACTORIAL HepG2 Assay for human Nuclear Factor Erythroid 2 Related Factor 2 (NFR2) response to Antioxidant Response Elements (ARE) (AID 2282992).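 For AC50: reporter mRNA level measured by RT-PCR and capillary electrophoresis fluorescence.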 The conditions noted are these: HepG2 Attagene ARE/NRF2 reporter, transcription factor activity; actives raise or lower the signal. An outline of the steps:
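Endogenous transcription factor activity in human liver HepG2 cells is tracked via a cis-element-driven reporter within a multiplexed set. mRNA induction is read by RT-PCR and capillary electrophoresis after 24 h, with DMSO as baseline.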

The nature of assay [17]: ATG_Oct_MLP_CIS: Attagene CIS-FACTORIAL HepG2 Assay for human Octamer-Binding Transcription Factor (Oct) (AID 2282993). The conditions noted are these: HepG2 Attagene cis-factorial Oct reporter, mRNA; actives raise or lower the signal. An outline of the steps: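 Read-out: reporter mRNA via RT-PCR plus capillary electrophoresis of 6-FAM-labelled fragments. Transiently transfected HepG2, 24 h exposure, endogenous TF activity on cis elements. Gain or loss of signal fitted relative to DMSO.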

The target in assay [18] is Cellular tumor antigen p53 (Homo sapiens) (UniProt P04637). Kind of assay: ATG_p53_CIS: Attagene CIS-FACTORIAL HepG2 Assay for human p53 Transcription Factor (AID 2282994). The conditions noted are these: HepG2 p53 cis-element reporter, Attagene mRNA; actives raise or lower the signal. An outline of the steps: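 Steps: transfect HepG2 with multiplexed cis reporter constructs; dose chemicals 24 h; extract RNA, reverse-transcribe, PCR-amplify reporter sequences; FAM-label, HpaI-digest, resolve fragments by CE. Activity fitted both directions relative to DMSO.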
Cellular tumor antigen p53 (Homo sapiens), sequence (P04637 whole entry, looked up, the tested form may be a part): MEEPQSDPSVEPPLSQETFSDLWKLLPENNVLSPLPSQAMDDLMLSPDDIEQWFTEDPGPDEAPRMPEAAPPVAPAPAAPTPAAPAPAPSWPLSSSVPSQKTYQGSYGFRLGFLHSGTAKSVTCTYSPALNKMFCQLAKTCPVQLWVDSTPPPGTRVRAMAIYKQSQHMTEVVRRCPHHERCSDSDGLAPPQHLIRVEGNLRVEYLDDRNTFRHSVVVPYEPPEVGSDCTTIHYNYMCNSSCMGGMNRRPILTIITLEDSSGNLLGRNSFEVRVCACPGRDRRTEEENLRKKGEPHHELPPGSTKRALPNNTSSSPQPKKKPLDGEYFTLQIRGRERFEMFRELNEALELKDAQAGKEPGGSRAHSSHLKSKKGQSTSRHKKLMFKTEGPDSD

In assay [19] the target is Nuclear receptor subfamily 1 group I member 2 (Homo sapiens) (UniProt O75469). Description: ATG_PXR_TRANS: Attagene TRANS-FACTORIAL HepG2 Assay for human Pregnane X Receptor (PXR) (AID 2283008; active = hit-call score of the fitted dose curve at least 0.9, where 1 is the maximum). The procedure, abridged:
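HepG2 transfected (FuGene 6) with GAL4-UAS reporter units + PXR-Gal4 chimera; dosed 24 h. Total RNA → oligo(dT) RT → PCR → 6-FAM primer extension → HpaI cut → CE. Gain-of-signal vs DMSO.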

Assay [20] is described as follows: ATG_XTT_Cytotoxicity: Cytotoxicity Assessment in the Attagene TRANS-FACTORIAL HepG2 Assay (AID 2283584; active = hit-call score of the fitted dose curve at least 0.9, where 1 is the maximum). The procedure, abridged: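 Viability endpoint from XTT after 24 h chemical exposure of reporter-transfected human HepG2 liver cells; signal loss fitted relative to DMSO negative control.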

Records with an inconclusive call do not appear. Activity calls are given as the source filed them. Rule for the calls, unless noted: active = hit-call score of the fitted dose curve at least 0.9, where 1 is the maximum; inactive = score below 0.9.

Hepatocyte nuclear factor 3-beta (Homo sapiens), sequence (Q9Y261 whole entry, looked up): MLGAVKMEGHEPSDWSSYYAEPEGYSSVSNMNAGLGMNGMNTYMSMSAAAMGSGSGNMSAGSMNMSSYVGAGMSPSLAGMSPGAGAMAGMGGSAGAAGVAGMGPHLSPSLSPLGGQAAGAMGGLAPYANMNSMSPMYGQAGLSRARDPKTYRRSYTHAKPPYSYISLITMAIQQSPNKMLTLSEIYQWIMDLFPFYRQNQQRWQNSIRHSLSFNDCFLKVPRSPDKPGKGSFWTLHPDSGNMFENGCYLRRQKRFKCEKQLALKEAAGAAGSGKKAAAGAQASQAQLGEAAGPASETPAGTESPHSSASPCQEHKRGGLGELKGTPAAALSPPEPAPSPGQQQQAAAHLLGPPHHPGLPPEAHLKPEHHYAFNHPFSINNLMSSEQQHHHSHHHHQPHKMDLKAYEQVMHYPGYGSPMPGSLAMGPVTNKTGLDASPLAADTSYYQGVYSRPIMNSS
Signal transducer and activator of transcription 3 (Homo sapiens), sequence (P40763 whole entry, looked up): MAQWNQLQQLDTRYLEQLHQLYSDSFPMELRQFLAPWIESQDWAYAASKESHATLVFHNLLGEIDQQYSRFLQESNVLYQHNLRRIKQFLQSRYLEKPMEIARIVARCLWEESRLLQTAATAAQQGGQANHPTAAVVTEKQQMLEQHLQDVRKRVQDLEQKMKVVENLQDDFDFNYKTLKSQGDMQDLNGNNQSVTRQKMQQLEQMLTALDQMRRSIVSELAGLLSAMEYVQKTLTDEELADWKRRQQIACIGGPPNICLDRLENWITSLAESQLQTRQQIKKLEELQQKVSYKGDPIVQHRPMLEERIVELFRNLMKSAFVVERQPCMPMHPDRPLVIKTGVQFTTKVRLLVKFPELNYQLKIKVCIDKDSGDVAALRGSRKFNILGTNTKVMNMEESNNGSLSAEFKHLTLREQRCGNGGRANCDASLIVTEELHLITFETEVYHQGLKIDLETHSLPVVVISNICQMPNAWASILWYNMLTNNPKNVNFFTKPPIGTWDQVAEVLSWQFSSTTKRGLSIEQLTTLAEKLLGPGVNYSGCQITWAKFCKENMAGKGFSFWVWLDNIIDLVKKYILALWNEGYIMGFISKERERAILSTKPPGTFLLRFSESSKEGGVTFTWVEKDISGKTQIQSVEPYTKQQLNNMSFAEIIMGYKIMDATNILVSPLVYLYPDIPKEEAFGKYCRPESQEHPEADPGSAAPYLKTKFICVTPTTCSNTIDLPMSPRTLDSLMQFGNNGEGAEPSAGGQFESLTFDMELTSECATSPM
Heat shock factor protein 1 (Homo sapiens), sequence (Q00613 whole entry, looked up, the tested form may be a part): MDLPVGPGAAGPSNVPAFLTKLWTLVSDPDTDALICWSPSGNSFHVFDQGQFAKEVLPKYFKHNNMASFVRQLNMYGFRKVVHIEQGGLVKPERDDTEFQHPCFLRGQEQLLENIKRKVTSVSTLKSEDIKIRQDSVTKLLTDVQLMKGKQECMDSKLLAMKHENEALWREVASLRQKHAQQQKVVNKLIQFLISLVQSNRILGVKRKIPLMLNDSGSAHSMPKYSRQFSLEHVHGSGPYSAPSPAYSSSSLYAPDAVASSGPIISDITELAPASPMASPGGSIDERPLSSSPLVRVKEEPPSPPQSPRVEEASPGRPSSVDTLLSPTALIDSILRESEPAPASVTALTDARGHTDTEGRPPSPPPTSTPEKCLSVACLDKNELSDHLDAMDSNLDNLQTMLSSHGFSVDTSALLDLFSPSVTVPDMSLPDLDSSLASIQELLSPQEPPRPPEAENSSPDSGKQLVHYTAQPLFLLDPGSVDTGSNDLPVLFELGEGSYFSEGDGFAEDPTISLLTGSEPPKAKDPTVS
Myc proto-oncogene protein (Homo sapiens), sequence (P01106 whole entry, looked up): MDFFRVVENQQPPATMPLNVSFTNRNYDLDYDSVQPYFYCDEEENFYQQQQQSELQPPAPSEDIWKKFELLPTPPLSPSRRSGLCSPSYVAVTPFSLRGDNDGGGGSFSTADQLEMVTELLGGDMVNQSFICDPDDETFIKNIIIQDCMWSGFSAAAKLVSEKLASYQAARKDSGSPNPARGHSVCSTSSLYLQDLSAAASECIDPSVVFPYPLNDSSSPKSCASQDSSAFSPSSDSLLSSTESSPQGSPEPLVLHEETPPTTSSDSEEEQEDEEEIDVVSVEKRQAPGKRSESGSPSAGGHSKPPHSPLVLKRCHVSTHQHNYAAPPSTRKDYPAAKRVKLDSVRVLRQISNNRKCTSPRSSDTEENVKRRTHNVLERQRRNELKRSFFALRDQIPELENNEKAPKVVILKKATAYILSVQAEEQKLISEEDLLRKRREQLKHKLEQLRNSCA
Nuclear receptor subfamily 1 group I member 2 (Homo sapiens), sequence (O75469 whole entry, looked up, the tested form may be a part): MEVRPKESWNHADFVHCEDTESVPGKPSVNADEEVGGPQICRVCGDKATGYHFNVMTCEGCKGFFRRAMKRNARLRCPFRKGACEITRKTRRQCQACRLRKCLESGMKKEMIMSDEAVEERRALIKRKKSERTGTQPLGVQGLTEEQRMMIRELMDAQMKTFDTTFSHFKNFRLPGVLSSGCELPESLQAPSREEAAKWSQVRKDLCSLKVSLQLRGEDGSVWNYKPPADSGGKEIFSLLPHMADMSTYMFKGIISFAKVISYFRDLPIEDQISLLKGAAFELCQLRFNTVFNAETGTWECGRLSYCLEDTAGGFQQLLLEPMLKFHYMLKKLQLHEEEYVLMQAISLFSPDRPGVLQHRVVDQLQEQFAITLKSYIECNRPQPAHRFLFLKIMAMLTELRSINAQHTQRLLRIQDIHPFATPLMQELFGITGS
Nuclear respiratory factor 1 (Homo sapiens), sequence (Q16656 whole entry, looked up): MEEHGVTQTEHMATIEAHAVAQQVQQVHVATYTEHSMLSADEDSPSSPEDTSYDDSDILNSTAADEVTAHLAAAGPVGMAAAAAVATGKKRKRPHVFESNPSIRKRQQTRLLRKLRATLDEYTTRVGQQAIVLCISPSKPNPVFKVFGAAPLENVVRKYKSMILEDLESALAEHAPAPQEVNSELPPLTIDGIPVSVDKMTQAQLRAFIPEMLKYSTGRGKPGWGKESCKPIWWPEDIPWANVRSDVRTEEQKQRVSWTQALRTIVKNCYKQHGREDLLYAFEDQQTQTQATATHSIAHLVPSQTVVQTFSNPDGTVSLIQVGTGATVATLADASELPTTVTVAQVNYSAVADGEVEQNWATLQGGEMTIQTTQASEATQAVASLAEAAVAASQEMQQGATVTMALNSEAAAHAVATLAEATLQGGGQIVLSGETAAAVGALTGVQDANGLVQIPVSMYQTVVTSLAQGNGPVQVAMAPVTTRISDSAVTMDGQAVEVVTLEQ
Transcriptional activator Myb (Homo sapiens), sequence (P10242 whole entry, looked up): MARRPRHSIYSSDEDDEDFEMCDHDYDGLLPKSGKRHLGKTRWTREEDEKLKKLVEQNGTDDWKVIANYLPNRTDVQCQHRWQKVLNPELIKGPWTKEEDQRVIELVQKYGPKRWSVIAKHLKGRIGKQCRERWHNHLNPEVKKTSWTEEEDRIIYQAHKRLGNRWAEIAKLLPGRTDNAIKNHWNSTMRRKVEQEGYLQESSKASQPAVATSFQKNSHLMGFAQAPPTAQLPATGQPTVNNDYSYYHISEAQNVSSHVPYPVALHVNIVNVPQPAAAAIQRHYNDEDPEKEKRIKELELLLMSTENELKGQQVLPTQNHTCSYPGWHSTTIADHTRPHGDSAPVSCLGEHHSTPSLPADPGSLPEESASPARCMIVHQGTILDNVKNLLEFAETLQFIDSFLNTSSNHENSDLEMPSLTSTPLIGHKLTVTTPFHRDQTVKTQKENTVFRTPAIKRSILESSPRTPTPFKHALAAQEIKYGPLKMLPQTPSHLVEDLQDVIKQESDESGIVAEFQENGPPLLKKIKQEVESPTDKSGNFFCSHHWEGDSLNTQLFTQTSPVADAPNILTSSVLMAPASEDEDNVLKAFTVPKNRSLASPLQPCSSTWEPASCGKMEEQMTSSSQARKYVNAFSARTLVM
Transcription factor Sp1 (Homo sapiens), sequence (P08047 whole entry, looked up): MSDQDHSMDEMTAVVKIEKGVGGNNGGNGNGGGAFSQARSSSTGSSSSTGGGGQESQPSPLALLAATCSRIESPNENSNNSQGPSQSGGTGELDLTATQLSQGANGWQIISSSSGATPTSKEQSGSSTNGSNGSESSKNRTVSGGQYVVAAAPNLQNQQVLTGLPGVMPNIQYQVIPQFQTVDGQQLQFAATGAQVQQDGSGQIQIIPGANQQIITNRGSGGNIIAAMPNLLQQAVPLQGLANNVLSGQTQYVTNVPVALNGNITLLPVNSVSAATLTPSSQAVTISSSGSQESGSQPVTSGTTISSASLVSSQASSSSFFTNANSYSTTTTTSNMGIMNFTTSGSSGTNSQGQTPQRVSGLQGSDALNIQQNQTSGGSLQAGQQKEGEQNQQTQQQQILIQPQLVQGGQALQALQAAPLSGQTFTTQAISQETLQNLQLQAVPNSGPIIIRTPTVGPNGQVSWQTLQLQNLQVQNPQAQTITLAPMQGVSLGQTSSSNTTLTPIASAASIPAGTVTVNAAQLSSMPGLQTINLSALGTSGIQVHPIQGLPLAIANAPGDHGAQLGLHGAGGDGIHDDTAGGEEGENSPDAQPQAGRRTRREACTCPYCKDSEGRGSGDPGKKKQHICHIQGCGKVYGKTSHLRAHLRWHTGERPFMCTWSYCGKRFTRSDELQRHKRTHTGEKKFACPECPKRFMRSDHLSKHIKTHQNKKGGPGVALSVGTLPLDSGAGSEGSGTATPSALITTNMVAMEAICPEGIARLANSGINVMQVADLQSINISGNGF

As for `COC(=O)[C@]1(C)CCC[C@@]2(C)[C@H]1CC=C1C=C(C(C)C)CC[C@@H]12`, the call in assay [1], in [3], in [4], in assay [5], in [6] and in assay [7] was inactive. Moreover, the call in [8], in assay [9], in assay [12], in [13], in [14] and in assay [15] was inactive. The outcome in [17], in [18] and in [20] was inactive. Moreover, the AC50 (commonly the concentration giving half of the maximal activity seen) in [2] was 26.4 µM (active); in assay [10] it was 52.4 µM (active); in assay [11], 26.4 µM (active); in assay [16], 32.2 µM (active); in assay [19], 25.1 µM (active).

`O=C(C(=O)c1ccccc1)c1ccccc1`: the call in assay [1], in assay [2], in assay [4], in assay [5], in assay [6] and in [7] was inactive. Moreover, the result in assay [8], in [9], in assay [10], in assay [11], in [12] and in [13] was inactive. The molecule was classed as inactive in assay [14], in assay [15], in assay [16], in [17], in assay [18] and in assay [20]. Also, in [19], the AC50 was 11.3 µM (active).

For `CCC(C)NC(N)=O` (stereo not drawn), the molecule was classed as inactive in assay [1], in assay [2], in assay [3], in [4], in [5] and in assay [6]. In addition, the molecule was classed as inactive in assay [7], in [8], in assay [9], in assay [10], in assay [11] and in assay [12]. Moreover, the molecule was called inactive in [13], in assay [14], in [15], in [16], in [17] and in [18]. For the same molecule, in assay [20], the molecule was classed as inactive.

Take `CC=CC(=O)O`: the result in assay [1], in assay [2], in [3], in assay [4], in [5] and in assay [6] was inactive. Moreover, the molecule was called inactive in assay [7], in assay [8], in assay [9], in assay [10], in assay [11] and in assay [12]. The result in assay [13], in [14], in assay [15], in assay [16], in [17] and in assay [19] was inactive. The result in [20] was inactive.

Regarding `CNC(=C[N+](=O)[O-])NCCSCc1csc(CN(C)C)n1`, the molecule was classed as inactive in assay [1], in [2], in assay [3], in [4], in assay [5] and in assay [6]. Also, the call in assay [7], in [8], in [9], in [10], in assay [12] and in assay [13] was inactive. Besides, the molecule was classed as inactive in assay [14], in assay [15], in [16], in assay [17], in assay [18] and in assay [20].

`C=CCOCC(CC)(CO)COCC=C`: the result in assay [1], in assay [2], in [3], in [4], in assay [5] and in assay [6] was inactive. In addition, the call in assay [7], in [8], in assay [9], in [10], in [11] and in assay [12] was inactive. The call in assay [13], in [14], in assay [15], in assay [16], in [17] and in [18] was inactive. In addition, the molecule was called inactive in [19] and in assay [20].

As to `Cc1ccccc1S(=O)(=O)O`, the call in assay [1], in assay [2], in assay [3], in assay [5], in [6] and in assay [7] was inactive. The result in assay [8], in assay [9], in assay [10], in assay [12], in assay [13] and in assay [14] was inactive. Besides, the molecule was classed as inactive in assay [15], in [16], in assay [17], in [18] and in [20]. In assay [4], the AC50 is 27 µM (active).

These data come from PubChem BioAssay (EPA / NIEHS).
